From PubChem BioAssay (NCATS)
Inconclusive results are not listed. Active and inactive are the calls of the source. Unless noted, the call rests on the fitted dose curve; in most records, active means well fitted curve in the direction sought with a large enough effect; inconclusive means small, poorly fitted or top-dose-only effect, or another doubt; inactive means no such curve, though single readings can be large; an effect the other way counts as inactive or inconclusive.

How the values were obtained:
[1] = UWB1.289 Cancer Cell Toxicity qHTS against the NCATS CANVASS Library (AID 1347347); further: nearly all actives have a fitted effect of over 60% in size; further: potency means the concentration at half of the fitted maximal effect; on activity change, negative = cytotoxicity: on the % scale 0 is the no-effect control and ±100 the full control effect
In short: (§1)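 Cells were seeded at 1000 per well, allowed 4 h at 37 degrees C/5% CO2, then pin-treated with an 11-point compound series. After 72 h, viability was read as CellTiter-Glo luminescence following 15min at room temperature.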

[2] = HEK-293 Cancer Cell Toxicity qHTS against the NCATS CANVASS Library (AID 1347355); further: nearly all actives have a fitted effect of over 65% in size; further: potency means the concentration at half of the fitted maximal effect; on activity change, negative = cytotoxicity: on the % scale 0 is the no-effect control and ±100 the full control effect
In short: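 Cells at 1000/well were given compound 4 h after plating in an 11-point series. Viability was read by CellTiter-Glo luminescence after 72 h at 37 degrees C.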

[3] = SDT Cancer Cell Toxicity qHTS against the NCATS CANVASS Library (AID 1347365); further: nearly all actives have a fitted effect of over 60% in size; further: potency means the concentration at half of the fitted maximal effect;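 on activity change, negative = cytotoxicity: SDT canine glioma cells 500 per well in 1536 well plates; on the % scale 0 is the no-effect control and ±100 the full control effect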
In short: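 SDT dog glioma cells (500/well) exposed to an 11-point compound series for 72 hr at 37C, 5% CO2. Cytotoxicity read as ATP content by CellTiterGlo luminescence; bortezomib titration as control.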

[4] = qHTS for Antimalaria activity screened against the NCATS CANVASS Library (AID 1347380); further: nearly all actives have a fitted effect of over 40% in size; further: potency means the concentration at half of the fitted maximal effect;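 on activity change, negative = inhibition: Plasmodium falciparum strain Dd2 asexual parasites grown in red blood cells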
In short: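 Red blood cells infected with P. falciparum Dd2 (2.5% hematocrit final, 0.3% parasitemia) were exposed to compounds in an 11-point qHTS series for 72 hr at 37C under 5% O2 and 5% CO2. Lysis buffer with SYBR Green was then added for 18 hr, and fluorescence was read at 485/535 nm.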

[5] = qHTS for Activators of p53 Stress Response Pathway screened against the NCATS CANVASS Library (AID 1347388); further: potency means the concentration at half of the fitted maximal effect; on activation: 0% is about no effect
In short: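 Beta-lactamase reporter driven by p53 response elements in HCT-116 cells, read as the 460 nm/530 nm emission ratio after CCF4 loading, following 16 h of exposure to an 11-point series. Cell viability was measured in the same wells by CellTiter-Glo luminescence.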

[6] = Redox Reaction Profiling qHTS: Assay Interference Panel against the NCATS CANVASS Library (AID 1347401); further: potency means the concentration at half of the fitted maximal effect;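 on activation (redox signal): 100% = activation by 2 µM chloranil control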
In short: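 Cell-free redox surrogate: 5 uM resazurin + 200 uM DTT, 50 mM HEPES pH 7.3/50 mM NaCl; cpds pinned, 11-pt qHTS; Ex525/Em598 read t0 and t=15 min, dark.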

[7] = HPAF-II 18hr Apoptosis Induction qHTS against the NCATS CANVASS Library (AID 1347360); further: potency means the concentration at half of the fitted maximal effect
In short: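 Caspase-Glo 3/7 luminescence (DEVD substrate) after 15 min RT; HPAF-II, 500 cells/well, 18 h compound exposure at 37 degrees C, qHTS series; doxorubicin control 0.1nM - 4uM.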

[8] = qHTS for Hypoxia signaling pathway (HIF-1) antagonists against the NCATS CANVASS Library (AID 1347374); further: nearly all actives have a fitted effect of over 60% in size; further: potency means the concentration at half of the fitted maximal effect;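 on activity change, negative = inhibition: HRE-bla ME-180 cells stimulated with cobalt chloride to stabilize HIF-1alpha; on the % scale 0 is the no-effect control and ±100 the full control effect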
In short: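 HRE-bla ME-180 cells in medium with 0.5% dialyzed FBS received compounds (11-point series) plus CoCl2 (60 uM addition stock) for 17 hrs at 37C. Beta-lactamase activity read with CCF4 (405 nm ex, 460/530 nm em); CellTiter-Glo viability measured in same wells.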

[9] = OV-SAHO Cancer Cell Toxicity qHTS against the NCATS CANVASS Library (AID 1347348); further: nearly all actives have a fitted effect of over 55% in size; further: potency means the concentration at half of the fitted maximal effect
In short: as §1

[10] = molecular target: Glucocorticoid receptor (Homo sapiens) (UniProt P04150); experiment: GR-GFP Redistribution (AID 450;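 active means compounds whose dose series gives a full or clear partial fitted curve of increased nuclear translocation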; further: potency means the concentration at half of the fitted maximal effect); conditions: U2OS GR-GFP nuclear translocation, laser cytometry, 2 h
[11] = molecular target: Glucocorticoid receptor (Homo sapiens) (UniProt P04150); experiment: GR-EFC Redistribution (AID 451; calls by dose curve; further: potency means the concentration at half of the fitted maximal effect); conditions: CHO-K1 GR-EFC translocation, beta-gal luminescence, 2 h
In short: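 Translocation of GR-ED fusion to nuclear EA restores b-gal, read by luminescence after 1 h room-temperature detection. Engineered CHO-K1 biosensor cells, 1,000/well, exposed 2 h at 37 C to titrations up to 46 uM final.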

[12] = qHTS Assay for Lipid Storage Modulators (AID 1519; calls by dose curve); conditions: Drosophila S3 cells, BODIPY lipid droplet/cell ratio, laser cytometry, cells loaded with oleic acid
In short: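 Cells seeded at 5,000 per well were treated with compounds over a concentration series and loaded with oleic acid (400 uM, as added). Lipid droplet fluorescence (488 nm excitation, 500-530 nm channel) was read by laser-scanning cytometry and normalized to 20 uM Triacsin C.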

[13] = molecular target: Ubiquitin carboxyl-terminal hydrolase 1 (Homo sapiens) (UniProt O94782); experiment: Inhibitors of USP1/UAF1: Pilot qHTS (AID 504865); further: potency means the concentration at half of the fitted maximal effect; nearly all actives have a fitted effect of over 35% in size
In short: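 1nM USP1/UAF1 + cpd, 15 min RT; start w/ Ub-Rho 150nM final; kinetic FL 480/540 nm, 6 reads q60 s. Buffer 50mM HEPES pH 7.8, 0.5mM EDTA, 1mM TCEP, 0.01% Tween-20, 0.1 mg/ml BSA.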

[14] = molecular target: DNA dC->dU-editing enzyme APOBEC-3G (Homo sapiens) (UniProt Q9HC16); experiment: qHTS for inhibitors of Vif-A3G interactions: Validation (AID 588379); further: 0% is about no effect
In short: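 HeLa cells stably expressing Vif and A3G-eYFP, 700 cells/well, incubated overnight at 37 deg C, then exposed to compound overnight at 37 deg C. Inhibition of Vif-mediated degradation read as increased yellow fluorescence (Ex 488/Em 500-530) by laser-scanning cytometry.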

Sequence of Glucocorticoid receptor (Homo sapiens) (P04150 whole entry, looked up, the tested form may be a part): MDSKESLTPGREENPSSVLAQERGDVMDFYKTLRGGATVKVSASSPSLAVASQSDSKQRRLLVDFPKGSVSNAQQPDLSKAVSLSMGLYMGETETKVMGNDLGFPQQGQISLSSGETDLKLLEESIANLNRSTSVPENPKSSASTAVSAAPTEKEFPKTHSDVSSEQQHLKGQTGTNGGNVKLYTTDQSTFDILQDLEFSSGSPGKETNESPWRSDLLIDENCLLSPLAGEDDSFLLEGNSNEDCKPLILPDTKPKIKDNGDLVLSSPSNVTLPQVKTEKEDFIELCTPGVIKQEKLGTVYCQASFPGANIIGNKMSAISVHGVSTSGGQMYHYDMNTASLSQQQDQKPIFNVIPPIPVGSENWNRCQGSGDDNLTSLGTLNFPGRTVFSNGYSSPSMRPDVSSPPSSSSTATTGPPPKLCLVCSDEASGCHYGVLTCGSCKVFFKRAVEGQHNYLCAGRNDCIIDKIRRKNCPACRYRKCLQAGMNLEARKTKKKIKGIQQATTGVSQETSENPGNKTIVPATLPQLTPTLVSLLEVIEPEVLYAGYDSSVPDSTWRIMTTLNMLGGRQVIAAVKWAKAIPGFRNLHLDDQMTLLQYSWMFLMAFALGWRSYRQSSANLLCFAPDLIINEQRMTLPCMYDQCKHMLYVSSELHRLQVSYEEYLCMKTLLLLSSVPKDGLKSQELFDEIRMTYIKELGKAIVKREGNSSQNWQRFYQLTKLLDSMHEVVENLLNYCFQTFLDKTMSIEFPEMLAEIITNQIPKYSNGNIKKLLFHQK
Sequence of Ubiquitin carboxyl-terminal hydrolase 1 (Homo sapiens) (O94782 whole entry, looked up): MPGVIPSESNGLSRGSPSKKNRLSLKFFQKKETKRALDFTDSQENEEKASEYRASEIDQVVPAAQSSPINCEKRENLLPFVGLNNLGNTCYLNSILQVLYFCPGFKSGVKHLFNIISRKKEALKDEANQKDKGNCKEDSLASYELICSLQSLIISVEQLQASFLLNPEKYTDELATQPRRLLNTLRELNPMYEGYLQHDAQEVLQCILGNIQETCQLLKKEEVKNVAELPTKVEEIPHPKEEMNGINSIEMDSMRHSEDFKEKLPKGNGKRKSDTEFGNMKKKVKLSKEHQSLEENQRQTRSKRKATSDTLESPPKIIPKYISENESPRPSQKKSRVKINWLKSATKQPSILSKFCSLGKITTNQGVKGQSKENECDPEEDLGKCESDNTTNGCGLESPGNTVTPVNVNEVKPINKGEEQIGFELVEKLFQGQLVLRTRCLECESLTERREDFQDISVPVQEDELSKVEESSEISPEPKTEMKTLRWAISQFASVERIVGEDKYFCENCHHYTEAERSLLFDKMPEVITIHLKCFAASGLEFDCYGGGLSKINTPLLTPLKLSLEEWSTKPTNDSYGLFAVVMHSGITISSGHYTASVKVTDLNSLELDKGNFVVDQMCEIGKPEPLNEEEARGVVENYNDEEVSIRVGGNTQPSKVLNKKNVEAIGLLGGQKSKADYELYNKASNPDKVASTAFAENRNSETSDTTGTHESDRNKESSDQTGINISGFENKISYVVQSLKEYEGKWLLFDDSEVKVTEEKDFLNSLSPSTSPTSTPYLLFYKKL
Sequence of DNA dC->dU-editing enzyme APOBEC-3G (Homo sapiens) (Q9HC16 whole entry, looked up): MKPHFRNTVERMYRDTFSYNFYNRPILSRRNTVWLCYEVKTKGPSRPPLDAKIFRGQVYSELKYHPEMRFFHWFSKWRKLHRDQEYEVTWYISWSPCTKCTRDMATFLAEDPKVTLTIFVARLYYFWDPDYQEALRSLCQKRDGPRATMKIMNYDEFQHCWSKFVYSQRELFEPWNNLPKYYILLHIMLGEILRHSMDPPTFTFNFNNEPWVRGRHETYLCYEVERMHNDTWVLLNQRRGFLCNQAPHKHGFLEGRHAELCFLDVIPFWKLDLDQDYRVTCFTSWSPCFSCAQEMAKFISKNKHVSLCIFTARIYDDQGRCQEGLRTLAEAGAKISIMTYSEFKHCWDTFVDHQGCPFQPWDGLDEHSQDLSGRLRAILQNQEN

O=Cc1ccc2n1C[C@@]1(OC2)O[C@H](CO)[C@@H](O)[C@@H]1O
inactive: Potency [1] | Potency [2] | Potency [3] | Potency [4] | Potency [5] | Potency [6]

CO[C@@H]1[C@H](O)[C@@H](C)O[C@@H](OC[C@@H]2C(C)OC(=O)/C=C/[C@H](C)C(O[C@@H]3O[C@H](C)CC4(OC(=O)O[C@@H]4C)C3O)[C@@H](C)CC(C)C(=O)CC[C@H]3OC23)[C@@H]1OC (stereo partly specified)
inactive: Potency [1] | Potency [7] | Potency [4] | Potency [5] | Potency [6]

C=C(NC(=O)c1csc(-c2nc3c(cc2O)-c2nc(cs2)C(=O)NC(C(C)O)C(=O)N/C(=C(\C)O)c2nc(cs2)C(=O)NC2c4nc(cs4)C(=O)NC(COC(=O)c4c5c6c(cccc6n4O)COC(=O)[C@@H](OC4C[C@](C)(O)[C@H](N(C)C)[C@H](C)O4)C2OC5)c2nc-3cs2)n1)C(N)=O (stereo partly specified)
active: Potency [4] 334 nM
inactive: Potency [1] | Potency [7] | Potency [8]

Oc1ccc(C2c3c(O)cc(O)cc3[C@@H]3C(c4ccc(O)cc4)c4c(O)cc(O)cc4[C@H]23)cc1 (stereo partly specified)
inactive: Potency [1] | Potency [9] | Potency [2] | Potency [7] | Potency [3] | Potency [8] | Potency [6]

C/C=C/c1cc(OC)c2c(c1)[C@@H](C)[C@H](c1ccc(O)c(OC)c1)O2
inactive: Potency [1] | Potency [2] | Potency [4] | Potency [5] | Potency [6]

C[C@@H]1C(=O)[C@]23CC[C@H]1C[C@]21O[C@H]2C(C)(C)C=CC(=O)[C@@]23COC1=O
inactive: Potency [1] | Potency [7] | Potency [5]

C[C@@]12C[C@@H](C[C@H]3C(=O)O[C@@H](c4ccoc4)[C@H](OC(=O)c4ccccc4)[C@@H]31)OC2=O
inactive: Potency [1] | Potency [7] | Potency [3] | Potency [8] | Potency [4] | Potency [5]

C/C=C/C=C/C1(O)C2C=C3C(=O)CC45C(=O)C(O)=C(C)C(=O)C4C1C1(C(=O)C(O)=C(C)C(=O)C351)C2C (stereo unspecified)
inactive: Potency [1] | Potency [9] | Potency [3] | Potency [8] | Potency [5]

CN1C(=O)[C@]23SS[C@@]1(C)C(=O)N2[C@H]1Nc2ccccc2[C@]1(c1c[nH]c2ccccc12)[C@@H]3O
active: Potency [1] 0.747 µM | Potency [9] 0.838 µM | Potency [2] 743 nM | Potency [7] 469 nM | Potency [6] 24.1 µM

C[C@@H](O)[C@H]1OC(=O)C=C2[C@]3(C)[C@H]4[C@H](OC(=O)[C@@]4(C)[C@@H](O)[C@H]4O[C@H]43)[C@H]3O[C@@]231
inactive: Potency [6]
active: Potency [1] 2.65 µM | Potency [9] 1.33 µM | Potency [4] 594 nM

CC1(C)CCC[C@]2(C)[C@@H]1CC[C@@]13C[C@@H](CC[C@H]12)C(C)(O)C3 (stereo partly specified)
inactive: Potency [1] | Potency [2] | Potency [3] | Potency [4] | Potency [5]

O=C(O)CC1OCc2c(O)cccc21 (stereo unspecified)
inactive: Potency [1] | Potency [7] | Potency [4] | Potency [5]

CO[C@H]1/C=C/CC[C@@H](S[C@@H]2O[C@H](CO)[C@@H](O)[C@H](O)[C@H]2O)CC(=O)O[C@@H](/C(C)=C/[C@H](C)C(=O)CCCC2CC(=O)NC(=O)C2)[C@@H](C)[C@@H]1O
inactive: Potency [4] | Potency [5]
active: Potency [1] 2.98 µM | Potency [9] 3.75 µM | Potency [3] 1.18 µM | Potency [8] 2.11 µM

COc1ccc2oc3c(OC)c(OC)c(OC)c(OC)c3c(=O)c2c1
inactive: activity change, negative = cytotoxicity [1] -4.07% [at 7.64 µM] | activity change, negative = cytotoxicity [9] -19.6% [at 7.64 µM] | activity change, negative = inhibition [8] 0.76% [at 7.64 µM] | activity change, negative = inhibition [4] -46.5% [at 5.73 µM] | activation [5] -1.1% [at 9.19 µM] | activation (redox signal) [6] -9.99% [at 11.4 µM]

CN1CC[C@]2(c3cccc4c3N[C@@H]3N(C)CC[C@]43[C@@]34CCN(C)[C@@H]3Nc3c([C@]56CCN(C)[C@H]5Nc5ccccc56)cccc34)c3ccccc3N[C@H]12
inactive: Potency [6]
active: Potency [1] 4.72 µM | Potency [9] 3.75 µM | Potency [3] 1.32 µM

C=C[C@]1(C)CC[C@@H]([C@H](C)C(=O)/C=C/C(C)C)O1
inactive: Potency [1] | Potency [2] | Potency [7] | Potency [8] | Potency [5] | Potency [6]

CO[C@@H]1[C@H](O)[C@@H](C)O[C@@H](OC[C@H]2/C=C/C=C/C(=O)C(C)C[C@H](C)C(O[C@@H]3O[C@H](C)CC4(OC(=O)O[C@@H]4C)C3O)[C@@H](C)/C=C/C(=O)OC2C)[C@@H]1OC (stereo partly specified)
inactive: Potency [1] | Potency [9] | Potency [8] | Potency [5] | Potency [6]

CC(C)=CCC[C@@H](C)[C@@H]1CC[C@@]2(C)C[C@H]3C(C)=CC(=O)[C@@H]3/C(C=O)=C\C[C@H]12
active: Potency [1] 6.66 µM | Potency [9] 10.6 µM

CO[C@@H]1C[C@@H](C[C@H]2CC[C@H](C)[C@H]([C@@H](C)C(=O)O)O2)O[C@]2(O[C@](C)([C@H]3CC[C@@](C)([C@@H]4O[C@@H]([C@H]5O[C@](C)(O)[C@H](C)C[C@@H]5C)C[C@@H]4C)O3)C[C@H]2C)[C@@H]1C
active: Potency [1] 3.34 µM | Potency [8] 2.11 µM | Potency [4] 4.2 nM | Potency [5] 3.71 µM

O=C(Nc1cc(C(=O)Nc2ccc(S(=O)(=O)O)cc2S(=O)(=O)O)cc(C(=O)Nc2ccc(S(=O)(=O)O)cc2S(=O)(=O)O)c1)Nc1cc(C(=O)Nc2ccc(S(=O)(=O)O)cc2S(=O)(=O)O)cc(C(=O)Nc2ccc(S(=O)(=O)O)cc2S(=O)(=O)O)c1
inactive: Potency [10] > 46 µM | Potency [11] > 46 µM | activity change, negative = inhibition ([12]; at 57.5 µM (top of the series)) 10.5% | Potency [14]
-19.5%: max response ([12]; measured here: cell count channel max response)
active: Potency [13] 1 µM
-13.3%: max response ([12]; measured here: lipid channel max response)

C=C1C(=O)O[C@H]2C[C@H](C)[C@@H]3CC(=O)C(C)=C3[C@H](O)[C@H]12
inactive: Potency [5]
active: Potency [9] 14.9 µM | Potency [3] 16.6 µM

CC12C[C@]3(O)O[C@@H](O1)[C@]1(COC(=O)c4ccccc4)[C@@H]3CC21OC1OC(CO)C(O)C(O)C1O (stereo partly specified)
inactive: Potency [9] | Potency [4] | Potency [5] | Potency [6]
